Compound activity (PubChem)
This is a sample that favours compounds with a hit; in the whole collection about 19% have one here.
HT1080NT lethal = kills 2HG-producing HT-1080-NT fibrosarcoma cells; HT-1080-NT fibrosarcoma viability, CellTiter-Glo ATP luminescence, 48 h; Potency, µM (doses to about 46.1 µM), inactives show at the top dose activity, negative = less viability, hits mostly cytotoxic; 360,000 tested, 1.6% active;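 further: NT is the 2HG producing partner of a matched IDH1 knockdown line; potency means the concentration at half of the fitted maximal effect; 0% = DMSO-treated cells and -100% = media-only wells without cells; nearly all actives have a fitted effect of over 55% in size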
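Luminescent CellTiter-Glo readout after 48 hours of compound exposure at 37 degrees C defined viability of HT-1080-NT cells. Activity was normalized to DMSO wells and cell-free media wells; concentration-response curves were fitted and assigned curve classes.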
DT40 TDP1 no CPT = qHTS for Inhibitors of human tyrosyl-DNA phosphodiesterase 1 (TDP1): qHTS in cells in absence of CPT; Potency, µM (top dose mostly 46.2 µM), without a hit: top-dose activity change, negative = growth inhibition, hits mostly inhibitors; DT40 Tdp1-/- hTDP1 cells, no CPT, ATP luminescence, 48 h; AID 686978, 2013; 420,000 tested, 15% active; further: potency means the concentration at half of the fitted maximal effect; nearly all actives have a fitted effect of over 55% in size
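No-CPT arm: Tdp1-/-;hTDP1 DT40 cells (400/well) plus compounds, incubated ≥48 hr at 37 °C. Readout CellTiter-Glo luminescence.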
HT1080 IDH1KD tx = kills HT-1080 cells with IDH1 knockdown; HT-1080 IDH1 knockdown viability, ATP luminescence, 48 h; Potency, µM (top dose mostly 46.1 µM), without a hit: at the highest dose activity, negative = toxicity, most hits filed as cytotoxic; 360,000 tested, 2% active; AID 686971;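 further: potency means the concentration at half of the fitted maximal effect; 0% = DMSO wells and -100% = cell-free medium wells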
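Viability of IDH1-knockdown HT-1080 fibrosarcoma cells was assessed by CellTiter-Glo after 48 h at 37 °C with titrated compound; concentration-effect curves were classified by fit quality and response size.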
IL1B secr inh = inhibitors of inflammasome signaling (IL-1 beta secretion) | THP-1 LPS/ATP IL-1B secretion, AlphaLISA, 16 h; active compounds read low | activity change, % at 57.5 µM | 360,000 tested, 4.7% active; in the data active means activity change below about -50%; inconclusive means mostly about -30% to -49%
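THP-1 cells pretreated 1 hr with compounds (up to 57.5 uM final), then stimulated with LPS (250 ng/mL final) plus ATP (1.25 mM final); secreted IL-1B measured by AlphaLISA after 16 hr, decreased signal indicating inhibition.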
DT40 TDP1 CPT = growth inhibition of DT40 Tdp1-/-;hTDP1 cells with camptothecin (screen for TDP1 inhibitors) | chicken DT40 Tdp1-/-;hTDP1 cells + 20 nM CPT, ATP luminescence, 48 h | Potency, µM (titrated, usually from 46.2 µM), without a hit: top-dose activity change, negative = growth inhibition, most hits filed as inhibitors | 420,000 tested, 12% active | AID 686979; further: potency means the concentration at half of the fitted maximal effect; nearly all actives have a fitted effect of over 55% in size
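Chicken DT40 Tdp1-/- cells complemented with human TDP1, 400 cells/well, exposed to compounds plus 20 nM camptothecin for at least 48 h at 37 C; viability read as ATP content by CellTiter-Glo luminescence.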
uPA generation = cell surface uPA generation inhibition. cell surface uPA generation assay, qHTS. AID 540303. Potency, µM (top dose mostly 38.3 µM), for inactives: at the highest dose activity change, negative = inhibition, actives largely listed as inhibitors. 330,000 tested, 0.31% active; active means well fitted inhibition curve with a large enough effect; inconclusive means small, poorly fitted or top-dose-only effect; inactive means no such curve, though single readings can be large or run the other way; tested in mouse RAW 264.7 cells; further: potency means the concentration at half of the fitted maximal effect; nearly all actives have a fitted effect of over 55% in size
The depositor's hits bear a star; u = inconclusive; x = no result shown. Unless noted, the call rests on the fitted dose curve; in most records, active means well fitted curve in the direction sought with a large enough effect; inconclusive means small, poorly fitted or top-dose-only effect, or another doubt; inactive means no such curve, though single readings can be large; an effect the other way counts as inactive or inconclusive. Unless noted, on the % scale 0 is the no-effect control and ±100 the full control effect.

SMILES	HT1080NT lethal	DT40 TDP1 no CPT	HT1080 IDH1KD tx	IL1B secr inh	DT40 TDP1 CPT	uPA generation
O=CC1=C(N2CCOCC2)/C(=C/c2ccc(Cl)cc2)CC1	-1%	21µM*	-5%	-19	u	2%
COc1ccc(CN(C)C(C)C(=O)Nc2ccc(S(=O)(=O)N3CCCCC3)cc2)c(OC)c1 (configuration not stated)	-20%	u	-20%	u	u	u
CC(=S)/C=C1\Sc2ccccc2N1C	u	23µM*	u	-61*	15µM*	-3%
CCOC(=O)c1c(NC(=O)CCl)sc(CN(C)C)c1-c1ccccc1	u	9.2µM*	u	-98*	4.1µM*	-14%
COC(=O)c1ccc(Oc2nc(Nc3ccc(C)c(C)c3)nc(N(C)C)n2)cc1	u	18µM*	u	u	11µM*	x
Cc1cc(-n2c(C)cc(C(=O)COc3cc(F)ccc3[N+](=O)[O-])c2C)no1	-3%	15µM*	-15%	20	u	-4%
Oc1c(N=NC(=S)Nc2ccccc2F)c2ccccc2n1Cc1ccc(F)cc1	-15%	2.3µM*	-15%	-9	5.2µM*	u
CCCC(=O)Nc1cccc(S(=O)(=O)N(C)c2ccccc2)c1	6%	u	1%	3	16µM*	-11%
O=C(NCCc1c[nH]c2ccccc12)c1ccc2c(c1)OCO2	-17%	u	-7%	7	-5%	-5%
Cc1c(C)n(C)c2ccc(C(=O)NCc3cccc(F)c3)cc12	x	16µM*	x	x	23µM*	x
COc1ccc(CN(C)C(=O)c2cccc(C(=O)N(C)Cc3ccc(OC)cc3)c2)cc1	-1%	u	2%	1	u	0%
COc1ccc(S(=O)(=O)N2CCN(Cc3ccccc3)CC2)cc1	6%	u	6%	-5	-26%	x
CC(C)n1nc(Cc2cccc3ccccc23)c(C#N)c1N	x	x	x	x	x	14%
CCCCCCCNC(=O)C1(CC2CC(c3ccc(Cl)cc3)=NO2)CCN(C(=O)C2CCCC2)CC1 (configuration not stated)	0%	u	5%	1	u	7%
O=C(Cc1c(Cl)cccc1Cl)OCC(=O)c1ccc[nH]1	11%	u	0%	-20	u	x
CCCC1(CCC)NC(=O)N(CC(=O)N2CCc3ccccc32)C1=O	0%	1%	-4%	-3	-1%	1%
COc1ccc(CN2CC[C@H]3C=CC[C@@H](C(=O)NC4CCCCC4)[C@H]3C2=O)cc1OC	x	-21%	x	x	-23%	x
COc1cc(C(=O)Nc2c(C(=O)Nc3ccccc3F)oc3ccccc23)cc(OC)c1OC	x	4.1µM*	x	x	5.2µM*	x
Nc1c(C(=O)N2CCOCC2)sc(=S)n1-c1ccccc1	2%	u	5%	-9	u	x
Oc1c(N=NC(=S)Nc2ccccc2F)c2ccccc2n1Cc1cccc(Cl)c1	u	6.5µM*	-23%	-11	6.5µM*	-3%
COc1ccc(C(=O)Nc2cccc(OC(=O)c3ccc(C)c(C)c3)c2)cc1	-24%	23µM*	-15%	0	-75%	-7%
COc1ccc(CCNC(=O)c2cn(C)c3ccc(S(=O)(=O)N(C)C)cc3c2=O)cc1OC	x	u	x	x	-5%	x
O=C(c1cccc(Cl)c1)n1nc(-c2ccco2)nc1NCc1cccs1	x	-23%	x	x	-13%	x
CCCC(NCC(O)COc1ccc(-c2ccccc2)cc1)c1ccccc1 (configuration not stated)	-27%	4.1µM*	13µM*	-77*	7.3µM*	u
